Reference: PubChem BioAssay AID2563 (Broad Institute, 2010)
In all, about 290,000 compounds went through this assay and about 800 (0.28%) were called active.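 How the source made its calls: active means fall in fluorescence gain of 50% or more versus controls, with final raw signal at or below 3038400; inconclusive means same 50% fall but final raw signal above 3038400; inactive means fall in fluorescence gain under 50%.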 The entries come from a sample that favours actives as a whole.

biological target: CAAX prenyl protease 2 (Saccharomyces cerevisiae (strain ATCC 204508 / S288c)) (UniProt Q03530); assay: yeast Rce1p protease inhibitors, primary screen, biochemical, fluorescence, cell-free homogeneous (AID 2563); settings: yeast membranes, quenched prenylated peptide cleavage fluorescence
Sequence (Q03530 whole entry, looked up): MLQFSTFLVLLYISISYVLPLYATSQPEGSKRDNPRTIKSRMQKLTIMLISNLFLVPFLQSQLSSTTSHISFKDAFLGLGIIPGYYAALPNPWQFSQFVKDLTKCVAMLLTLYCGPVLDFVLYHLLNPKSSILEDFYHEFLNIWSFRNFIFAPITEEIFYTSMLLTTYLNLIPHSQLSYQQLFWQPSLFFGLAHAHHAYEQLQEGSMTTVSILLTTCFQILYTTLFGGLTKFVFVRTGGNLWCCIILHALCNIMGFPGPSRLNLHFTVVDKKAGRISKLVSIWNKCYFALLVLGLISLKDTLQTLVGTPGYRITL

Row | Structure (SMILES) | outcome
1 | COc1ccc(NC(=O)CSc2nnc(Cc3ccccc3)c(=O)n2N)cc1 | inactive
2 | Cc1cc(C)c(S(=O)(=O)NCC(c2ccc3c(c2)OCO3)N2CCOCC2)c(C)c1 (centres undefined) | inactive
3 | COc1ccccc1N(C)S(=O)(=O)c1ccc(Cl)c(C(=O)Nc2ccncc2)c1 | inactive
4 | COCCNc1nc(N)c([N+](=O)[O-])c(NCCO)n1 | inactive
5 | Nc1nc(NCC(=O)O)nc(N2CCCCCC2)c1[N+](=O)[O-] | inactive
6 | COCCNc1nc(N)c([N+](=O)[O-])c(N2CCCCCC2)n1 | active
7 | O=C(NCC1(N2CCCCC2)CCCCC1)c1ccc(NS(=O)(=O)c2ccc(F)cc2)cc1 | inactive
8 | COc1ccc2oc(C(=O)N(CC(C)C)C3CCS(=O)(=O)C3)c(C)c2c1 (centres undefined) | inactive
9 | COc1ccc(S(=O)(=O)N2CCCCCC2)cc1C(=O)N(C)Cc1cccc(OC)c1OC | inactive
10 | Cc1noc(C)c1CSCC(=O)Nc1ccc(Br)cc1Cl | inactive
11 | COC(C/C=C/C(=O)[C@@H](C)OCc1ccccc1)OC | inactive
12 | COC(C[C@@H]1O[C@@H]1C(=O)[C@@H](C)OCc1ccccc1)OC | active
13 | COC(C[C@@H]1O[C@@H]1C(=O)[C@H](C)OCc1ccccc1)OC | inactive
14 | COc1ccc(/C=N/NC(=O)c2cc(-c3cccc(C)c3)nc3ccccc23)cc1O | inactive
15 | CCOC(=O)C1CCN(C(=O)COC(=O)C2CCN(S(=O)(=O)c3ccc4c(c3)OCCO4)CC2)CC1 | inactive
16 | O=C(c1cc(-c2ccc(Cl)s2)nc2ccccc12)N1CCOCC1 | inactive
17 | O=C(Nc1cccc(F)c1)c1cc(-c2ccco2)nc2ccccc12 | inactive
18 | CN(C(=O)COC(=O)c1cc(-c2ccco2)nc2ccccc12)C1CCS(=O)(=O)C1 (centres undefined) | inactive
19 | Cc1cc(C)c2nc(-c3ccco3)cc(C(=O)O)c2c1 | active
20 | CC(C)C(=O)NC(=S)Nc1ccccc1F | inactive
21 | CC(C)C(=O)Nc1cccc(NC(=S)NC(=O)C(c2ccccc2)c2ccccc2)c1 | active
22 | CCCCC(=O)NNC(=S)NC(=O)C(c1ccccc1)c1ccccc1 | inactive

Row | Structure (SMILES) | outcome
23 | CS(=O)(=O)c1ccc(C(=O)OCC(=O)NNC(=O)COc2ccc(Cl)cc2)cc1 | inactive
24 | CCC(=O)c1ccc(OCC(=O)OCC(=O)NC2CCCCCC2)cc1 | inactive
25 | Cc1nc2ccccn2c(=O)c1NC(=O)c1cccs1 | inactive
26 | COc1ccccc1C(=O)NNC(=O)c1ccc(NC(=O)c2ccccc2)cc1 | active
27 | COc1ccccc1C(=O)Nc1ccc(Nc2ccccc2)cc1 | inactive
28 | COc1ccccc1C(=O)Nc1ccccc1C(=O)Nc1ccccc1 | inactive
29 | Cc1nc2ccccc2c(=O)n1-c1ccc(F)c(NC(=O)c2cccs2)c1 | inactive
30 | Cc1cc(C)c(S(=O)(=O)N2CCCC2CNC(=O)c2ccc3c(c2)OCO3)c(C)c1 (centres undefined) | inactive
31 | COC(=O)N/N=C/c1c[n+]([O-])c2ccccc2[n+]1[O-] | inactive
32 | NS(=O)(=O)c1cc(C(=O)OCC(=O)NNC(=O)c2ccccc2)ccc1Cl | inactive
33 | CCN(CC(=O)Nc1ccccc1C(F)(F)F)C(=O)CSCc1c(C)noc1C | inactive
34 | COc1ccc2nc(N3CCN(C(=O)c4ccc([N+](=O)[O-])o4)CC3)sc2c1 | inactive
35 | CC(=O)c1ccc(S(=O)(=O)Nc2ccc(-c3ccc4nncn4n3)cc2)cc1 | inactive
36 | COC(=O)C1CCN(C(=O)NC2CC(=O)N(c3ccc4c(c3)OCCO4)C2)CC1 (centres undefined) | inactive
37 | Cc1cc(Br)ccc1NC(=O)c1sc2ncn(CC(=O)N3CCN(c4ccccn4)CC3)c(=O)c2c1C | inactive
38 | Cc1cc(Br)ccc1NC(=O)c1cnc(N2CCN(c3ccccn3)CC2)c2ccccc12 | active
39 | O=C(CN1CCN(c2ccccn2)CC1)Nc1ccc(Br)cc1 | inactive
40 | O=C(Nc1ccc(N2CCCCC2)cc1)c1cc(S(=O)(=O)N2CCOCC2)ccc1F | inactive
41 | CN1c2ccc(C=O)c3c(C=O)ccc(c23)N(C)C1(C)C | active
42 | CCOc1ccc(S(=O)(=O)NCCC(=O)NCC(C)(C)N2CCOCC2)cc1 | inactive
43 | CC(=O)Nc1ccc(NC(=O)CSc2nnnn2C2CCCCC2)cc1 | inactive
44 | COc1ccc(Cl)cc1NS(=O)(=O)c1cccc(C(=O)NC2CCC(O)CC2)c1 (centres undefined) | inactive

Row | Structure (SMILES) | outcome
45 | Cc1ccc(NC(=O)C2CC(=O)N(c3ccc4c(c3)OCCO4)C2)cc1S(=O)(=O)N1CCCCCC1 (centres undefined) | inactive
46 | O=C(CCNC(=O)c1ccc(Br)cc1)NCCCc1ccccc1 | inactive
47 | CN(CC(=O)NNC(=O)CNC(=O)c1ccccc1Cl)S(=O)(=O)c1ccc(Cl)cc1 | inactive
48 | COCc1c(C(=O)N/N=C/C2CC=CCC2)nnn1-c1nonc1N (centres undefined) | active
49 | Cc1ccc(SCc2c(C(=O)N/N=C/C3CC=CCC3)nnn2-c2nonc2N)cc1 (centres undefined) | inactive
50 | COCc1c(C(=O)N/N=C\c2cccnc2)nnn1-c1nonc1N | inactive
51 | Cc1ccc(-c2csc(NCCc3nc4cc(Cl)c(Cl)cc4n3CCOCCO)n2)cc1 | inactive
52 | CCCn1c(C2CCCN2c2nc(-c3ccc(C)cc3)cs2)nc2cc(Cl)c(N3CCCCC3)cc21 (centres undefined) | inactive
53 | Cc1ccc(-c2csc(N3CCN(c4cc5c(cc4Cl)nc(-c4ccncc4)n5CCOCCO)CC3)n2)cc1 | active
54 | COc1ccc(Cl)cc1NC(=O)CN(C)C(=O)c1cc(-c2cccs2)nn1-c1ccccc1 | inactive
55 | COc1cc2ccccc2cc1C(=O)Nc1ccncc1 | inactive
56 | CCc1nnc(NS(=O)(=O)c2ccc(NC(=O)c3cccc(OC(F)(F)C(F)F)c3)cc2)s1 | inactive
57 | CC1(C)O[C@H]2CC(=O)OCC23[C@H]2CC[C@@]4(C)[C@H](c5ccoc5)OC(=O)[C@H]5O[C@]54[C@]2(C)C(=O)C[C@@H]13 (some centres undefined) | inactive
58 | CCCNC(=O)c1ccc(N2CCC3(CC2)CC(c2cccc(Br)c2)=NO3)c(NC(=O)c2ccco2)c1 | inactive
59 | Cc1cccc(N=C2SC(C)CN2C(=O)CN2C(=O)NC3(CCCC3)C2=O)c1 (centres undefined) | inactive
60 | O=C(NCC(O)c1ccc([N+](=O)[O-])cc1)C1CCCCC1 (centres undefined) | inactive
61 | O=C(CC(c1ccccc1)c1ccccc1)NCC(O)c1ccc([N+](=O)[O-])cc1 (centres undefined) | active
62 | CC(=O)NCC(O)c1ccc([N+](=O)[O-])cc1 (centres undefined) | inactive
63 | Cc1ccc(OCC(=O)Oc2ccccc2[N+](=O)[O-])cc1 | inactive
64 | Cc1cc(C)c(C)c(S(=O)(=O)N2CCN(C(=O)c3ccc4c(=O)n5c(nc4c3)CCC5)CC2)c1C | inactive
